# Assay outcomes from PubChem.
# A selection: hits, their analogues and other compounds. The true share with any hit is near 3%.
# Calpain2 inh – calpain II (pig) inhibition; purified calpain II, fluorogenic peptide substrate, 30 min; inhibition, % at 16 µM; hit rate 0.37% among 220,000;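 active = inhibition above about 50%, limit read from the data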
# 14-3-3 Bad PPI – disrupts binding of bovine 14-3-3 zeta to phospho-Bad peptide; P63103; TR-FRET 14-3-3zeta/Dy647-pBad peptide displacement, 1 h; hit rate 0.71% among 220,000; inhibition, % at 21.7 µM;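 active = inhibition above about 70%, limit read from the data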;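 note: 0% = full 14-3-3 plus peptide FRET controls and 100% = background without 14-3-3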
# Target sequence (P63103 whole entry, looked up): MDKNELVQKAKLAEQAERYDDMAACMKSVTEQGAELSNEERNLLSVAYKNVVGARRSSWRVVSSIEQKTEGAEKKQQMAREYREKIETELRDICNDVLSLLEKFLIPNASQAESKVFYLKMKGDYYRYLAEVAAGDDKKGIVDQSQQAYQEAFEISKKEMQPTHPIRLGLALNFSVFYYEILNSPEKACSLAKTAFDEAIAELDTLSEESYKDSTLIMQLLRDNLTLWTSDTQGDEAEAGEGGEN
# HMGR II inh – inhibitors of class II HMG-CoA reductase from Enterococcus faecalis | purified E. faecalis HMGR, NADPH absorbance 340 nm kinetic | hit rate 0.41% among 190,000 | inhibition, % at 10 µM;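 active = inhibition above a set limit, the median over all tested compounds plus 3 SD, cut at about 9.5% in these data; inconclusive = no clear call, values can overlap the other calls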;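 note: enzyme runs in reverse so mevalonate oxidation gives rising NADPH absorbance; 0% = complete reaction with DMSO and 100% = background rate lacking mevalonate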
# zVAD death inh – L929 zVAD cell death inhibition; L929 zVAD necroptosis rescue, ATP luminescence, 24 h; with zVAD 60 µM; viability rescue, % at 10 µM; hit rate 0.38% among 220,000; AID 1377;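 active = activation, scaled between plate controls, above about 75%, limit read from the data; inactive = activation under that limit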;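 note: 0% = zVAD with DMSO and 100% = DMSO alone without zVAD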
# ROMK mod – modulators of human ROMK potassium channel; P48048; Tet-inducible ROMK, thallium flux fluorescence; actives lie on both sides; B-score at 10 µM; hit rate 2% among 130,000;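 active = signal ratio slope over the read window, or its plate-corrected B-score, at least 3 SD from the plate mean, either direction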;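 note: B-score of the F/F0 ratio slope over 7 to 12 s after thallium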
# TNF death inh – inhibitors of TNF-alpha induced necroptosis in Jurkat FADD-/- cells | AID 463075 | hit rate 0.068% among 220,000 | Jurkat FADD-/- TNF necroptosis rescue, ATP luminescence, 24 h; 0 = TNF only, 100 = no-TNF cells | activation (protection from cell death), % at 10 µM;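 active = activation, meaning protection from cell death, of at least 50% relative to plate controls; inactive = activation below 50%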;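 note: necroptosis triggered by 40 ng/mL TNF-alpha added together with compound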
# ROMK retest – retested hit modulating human ROMK potassium channel. ROMK thallium flux, fluorescence ratio; hits give low values. shares compounds with ROMK mod. normalized thallium flux (F/F0 slope) at 10 µM. hit rate 54% among 3,000;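 active = Flux at 10 µM at least 3 SD below or above vehicle control mean in one or both replicates; inconclusive = no clear call, values can overlap the other calls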
# * hit, by the source's call; ? = inconclusive; . = no result given.
SMILES,Calpain2 inh,14-3-3 Bad PPI,HMGR II inh,zVAD death inh,ROMK mod,TNF death inh,ROMK retest
Nc1nc(Nc2ccccc2)sc1C(=O)c1ccccc1,9,-4,.,4,.,11,?
Cc1ccc(C)c(S(=O)(=O)NCC(=O)Nc2sc3c(c2C(N)=O)CCC(C)C3)c1 (centres undefined),-30,0,0,0,.,1,.
COC(=O)/C(C#N)=C/c1ccc(OC(=O)c2ccccn2)cc1,-6,-1,1,1,0.9,2,.
c1ccc2sc(Sc3ncnc4sccc34)nc2c1,-4,-26,-5,0,.,-12,0.078
CCN(CCCNC(=O)C1CCC(=O)N1Cc1ccc(F)cc1)c1cccc(C)c1 (centres undefined),18,-14,-1,0,.,-6,.
COc1nccc(C(F)(F)F)c1C(=O)NC(=O)Nc1ccccc1,-15,-8,.,0,.,1,.
COc1ccc(CNc2ccc(C)c(C)c2)cc1,2,-8,-2,3,-0.63,3,.
COCc1cc(C)nc(SCC(=O)c2ccc(O)c(O)c2)c1C#N,9,-13,2,42,1.7*,-4,0.077
S=C(NCCCn1ccnc1)NC1CCCCC1,-5,-18,2,0,0.31,1,.
COc1ccc(NS(=O)(=O)c2ccc(N3CCOCC3)c(NC(=O)c3ccccc3Cl)c2)cc1,14,7,-2,-1,0.063,3,.
O=C(CCc1nc2ccccc2c(=O)[nH]1)N1CCN(c2ccc(F)cc2)CC1,-8,-19,-4,1,-0.33,1,.
O=C(O)c1cc(-c2ccc(/C=C3/SC(=S)N(Cc4ccccc4)C3=O)o2)ccc1Cl,40,100*,-1,0,-4*,-3,0.043*
O=c1oc(/C=C/c2ccccc2)nc2sc3c(c12)CCC3,-34,-15,-4,0,-3.7*,-1,0.045*
N=c1oc2ccc3ccccc3c2cc1-c1nc(-c2ccccc2)cs1,-59,-4,6,1,.,0,0.048*
O=C1NN(c2ccccc2)C(=O)/C1=C/c1ccc(Sc2cccc3ccccc23)o1,-79,-5,5,0,-3.9*,0,0.067*
Cc1ccc(CNC(=O)Cc2noc3ccccc23)cc1,24,3,-5,0,-0.02,1,.
CCCCN(C)C(=O)C1CCN(Cc2ccc(OCc3ccccc3)cc2)CC1,-14,51,4,0,-4.4*,-2,0.061*
CC1CCN(C(=O)CNC(=O)c2cccc(OC(F)F)c2)CC1,-25,-14,0,0,-0.16,1,.
O=C(c1ccccc1)c1c2c(cc3sc4ccccc4[n+]13)-c1cccc3cccc-2c13,-8,-7,1,0,.,-2,0.045*
CCOC(=O)Cn1c(=N)n(Cc2ccccc2)c2ccccc21,-8,-1,5,0,.,-2,.
COc1ccccc1C1=NC(c2ccc(C)cc2)N=C1C (centres undefined),24,-12,-7,1,-2.7*,0,0.075
O=C(Nc1cc([N+](=O)[O-])ccc1Cl)C1CC1,9,1,1,.,0.58,1,.
Cc1nn2c3ccccc3nc2n(Cc2ccccc2)c1=O,.,.,.,-1,.,-2,.
COc1ccc(CN2CCN(CC(O)Cn3c4ccccc4c4ccccc43)CC2)cc1 (centres undefined),17,-26,-3,5,-3.6*,7,0.06*
O=c1[nH]c(SCc2nc3c(cnn3-c3ccccc3)c(=O)[nH]2)nc2ccccc12,-23,7,0,0,-0.42,-14,.
COc1ccc(NC(=O)c2cccnc2SC)cc1S(=O)(=O)N1CCCCC1,10,2,-4,1,.,-1,.
COc1ccccc1C1=NOC(COc2ccc3c(C)cc(=O)oc3c2)C1 (centres undefined),39,7,.,-1,3.3*,-19,0.082
